The values below come from PubChem BioAssay AID777 (Sanford-Burnham Center for Chemical Genomics, 2007).

The campaign covered roughly 96,000 compounds. About 19,000 (20%) were called active. A selection follows. Unmarked numbers belong to inactive results.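 Rule for the calls: active = blocking of liver enzyme CYP2C9 beyond about 50% at 5 µM (limit read from the data); inactive = the rest.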

For this experiment, the target named is Cytochrome P450 2C9 (Homo sapiens) (UniProt P11712). The experiment can be described thus: blockers of cytochrome P450 2C9 activity – biochemical, luminescence, ADME assay, primary screen (AID 777). The settings on record: CYP2C9 Supersomes, luciferin-H conversion, at 5 µM, active compounds read high.
Sequence of Cytochrome P450 2C9 (Homo sapiens) (P11712 whole entry, looked up): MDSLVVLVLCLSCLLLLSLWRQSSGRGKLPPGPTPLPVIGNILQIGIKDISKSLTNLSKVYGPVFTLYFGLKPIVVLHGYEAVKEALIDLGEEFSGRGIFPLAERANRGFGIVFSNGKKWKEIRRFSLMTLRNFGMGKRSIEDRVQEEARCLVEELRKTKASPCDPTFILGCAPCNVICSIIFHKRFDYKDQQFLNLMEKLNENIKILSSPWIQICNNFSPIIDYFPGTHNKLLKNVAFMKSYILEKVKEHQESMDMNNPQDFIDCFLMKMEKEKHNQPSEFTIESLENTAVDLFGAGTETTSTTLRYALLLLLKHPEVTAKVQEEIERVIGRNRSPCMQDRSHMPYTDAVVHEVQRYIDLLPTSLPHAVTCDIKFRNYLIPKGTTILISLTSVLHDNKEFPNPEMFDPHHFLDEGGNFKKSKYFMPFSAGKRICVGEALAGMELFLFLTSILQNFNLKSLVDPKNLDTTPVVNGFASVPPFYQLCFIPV
Consider `O=C(N/N=C/c1ccc(O)cc1)/C(=C/c1ccc([N+](=O)[O-])cc1)NC(=O)c1ccccc1`, for which the inhibition was -2.6%.
Take `Cn1c(SCC(=O)N2CCOCC2)nnc1-c1ccc(NC(=O)c2ccccc2F)cc1`: the inhibition is 13%.
Then `CC(C)Oc1ccc(C(=O)NC(C)(C)CO)cc1`, with 15%; and `CNS(=O)(=O)c1cnccc1N1CCN(c2cccc(C)c2)CC1`, with 57.7% (active).
Take `Cc1nn(Cc2ccc(F)cc2)c(C)c1NC(=O)c1noc2c1CCc1ccccc1-2`: the inhibition is -1.9%.
In the case of `COc1ccc(NC(=O)Cn2nnc(C(=O)NCCc3ccc(OC)c(OC)c3)c2N)cc1`, the inhibition is 35.6%.
`CCC(C(=O)NC1CCCC1)N(C(=O)c1snc(C(N)=O)c1N)c1ccc2c(c1)OCCO2` (stereo unspecified): the inhibition is 14.7%.
With `O=C1CCCC2=C1C(c1ccccc1)n1c(s/c(=C/c3cccc(F)c3)c1=O)=N2` (stereo unspecified), the inhibition was 49.7%.
Regarding `COc1ccc(-c2nc3n(c2Br)CCC3)cc1`, the inhibition is 2.9%.
Then `O=C(Oc1cccnc1)c1cc2ccccc2oc1=O`, with 30.1%; and `CCOc1ccc2nc(SC(CC)C(=O)Nc3cc(C)on3)sc2c1` (stereo unspecified), with -4.1%; and `COc1ccccc1NC1=NC2(CCCC2)N=C(N)N1`, with -4%.
Then `N#Cc1c(NC(=O)CCCN2C(=O)c3ccccc3C2=O)oc(-c2ccccc2)c1-c1ccccc1`, with 50.3% (active); and `O=C(O)C1CCCCC1C(=O)Nc1ccc(Cl)cc1` (stereo unspecified), with 9.3%; and `O=C(C1CCN(S(=O)(=O)Cc2ccccc2)CC1)N1CCCc2ccccc21`, with 51.8% (active).
`O=C(CC1NCCNC1=O)Nc1ccc(Oc2ccccc2)cc1` (stereo unspecified): the inhibition was 1.6%.
In the case of `COc1ccc(OCC(=O)NNC(=O)c2ccc(-c3ccccc3)cc2)cc1`, the inhibition was -3.2%.
Regarding `CCN(CC)CCN1C(=O)C(=O)/C(=C(/O)c2ccc(OC)c(OC)c2)C1c1ccccn1` (stereo unspecified), the inhibition is -10.7%.
Turning to `CCn1c(=O)cc(O)c2ccccc21`, the inhibition was -18.7%.
Then `CC(C)(CNCC(O)c1ccccc1)N1CCOCC1` (stereo unspecified), with -3.5%; and `COc1ccc(C(=O)N2CCC(C(=O)Nc3cccc(C)c3)CC2)cc1OC`, with 8.3%; and `O=C(Cn1nc(Cc2cccnc2)c2ccccc2c1=O)NCC1COc2ccccc2O1` (stereo unspecified), with 66.1% (active).
Regarding `COC(C)(C)[C@]12CC(O)(C(C)C)ON1[C@H]1CCCCC1N2O` (stereo partly specified), the inhibition was -1.4%.
Take `CC(CN1CCOCC1)c1ccccc1` (stereo unspecified): the inhibition was 2.7%.
Take `Cc1ccccc1-n1c(C)cc(/C=N/NC(=O)c2ccc(CN3CCOCC3)cc2)c1C`: the inhibition is 31.2%.
As for `COc1cccc(N(CC(=O)NC2CCCC2)C(=O)Cn2nnc(-c3ccc(C)cc3)n2)c1`, the inhibition was 59.1% (active).
For the molecule `CCC(=O)c1ccc(OCC(O)CN2CCN(c3cccc(C(F)(F)F)c3)CC2)cc1` (stereo unspecified), the inhibition was 22%.
Consider `COc1cccc(-c2nnc(NC(=O)c3ccc(S(=O)(=O)N(CC(C)C)CC(C)C)cc3)o2)c1`, for which the inhibition is 58.9% (active).
For the molecule `CCCC(CCC(=O)OC)(C(=O)OCC)c1csc(N)n1` (stereo unspecified), the inhibition is 30.1%.
As for `CCC(=O)NNc1cc(=O)c2c(=O)n(C)c(=O)n(C)c2[nH]1`, the inhibition was 4%.
As for `COC(=O)/C=C/C(=O)NCc1ccco1`, the inhibition was 1.2%.
Then `CCOc1cc(C2C(C(=O)OC)=CN(C3CCCC3)C=C2C(=O)OC)cc(Br)c1O`, with -9.6%; and `O=c1c2ccccc2nc(N/N=C/c2ccccc2)n1O`, with -1.4%; and `CN(C)/C=C/c1c(C#N)c(=O)ncn1Cc1ccccc1`, with 3.3%.
With `CCCN(CCC)C(=O)C1c2ccccc2Oc2ccccc21`, the inhibition is 53.1% (active).
Take `CCOc1cc(N2CCOCC2)c(OCC)cc1NC(=O)COC(=O)[C@H](Cc1c[nH]c2ccccc12)NC(C)=O`: the inhibition was 45.8%.
As for `O=C(c1ccco1)N1CCN(CC(=O)N(C2CCCCC2)C2CCS(=O)(=O)C2)CC1` (stereo unspecified), the inhibition is -18.6%.
In the case of `Cc1cc(NC(=O)CN2CCCC(C)C2)n(-c2nc3ccccc3s2)n1` (stereo unspecified), the inhibition is 22.2%.
For `Cc1nc(-c2ccccc2)sc1-c1nc(-c2ccccc2)ncc1S(=O)(=O)c1ccccc1`, the inhibition is 37.8%.
For `NC(=O)C1CCN(C(=O)c2ccc(-c3ccccc3)cc2)CC1`, the inhibition is -10.3%.
Turning to `CCCCC(=O)N(c1ccc(OC)cc1)C1C=CS(=O)(=O)C1` (stereo unspecified), the inhibition was 25.7%.
With `COc1ccc(N2C(=O)CN=C2Nc2cccc(C)c2C)cc1OC` the figure was 10.9%; with `COc1ccc(Cc2nnc(NS(=O)(=O)Cc3ccccc3)s2)cc1`, 60.3% (active); with `COc1ccc(S(=O)(=O)N2CCCC2)c(C)c1C`, -147%.
As for `CN1/C(=C\C=C2\N=C(c3ccc(F)cc3)OC2=O)C(C)(C)c2ccccc21`, the inhibition was 64.7% (active).
`O=C(NCc1ccc2c(c1)OCO2)c1ccc2c(c1)C(=O)N(CC1CCCO1)C2=O` (stereo unspecified): the inhibition is 2.3%.
With `O=C1c2ccccc2S(=O)(=O)N1CC(O)Cn1c2ccccc2c2ccccc21` (stereo unspecified), the inhibition is 94.4% (active).
Regarding `Cc1oc(-c2ccccc2Cl)[n+]([O-])c1C`, the inhibition was 7.1%.
With `Cc1ccccc1CS(=O)(=O)CC1(O)CCN(C(=O)c2cccc(C(F)(F)F)c2)CC1`, the inhibition is 4.9%.
Consider `COc1ccccc1CNC(=O)CCCn1c(=O)c2ccccc2n(CC(=O)NC2CCCC2)c1=O`, for which the inhibition is 44.7%.
Then `COCCn1c(=O)[nH]c2cc(C(=O)NCc3cccnc3)ccc2c1=O`, with -1.7%; and `CSCCC(NC(=O)c1ccc(=O)n(C)n1)c1nc2ccccc2[nH]1` (stereo unspecified), with 10.3%.
`CCN(CC)CC(=O)Nc1nn(-c2ccccc2)nc1C(N)=O`: the inhibition is -20.1%.
With `Cc1ccc(C(=O)N2CCCC2)c(F)c1F` the figure was 6.3%.
For `C[N+]1(CCNC(=O)/C=N/O)CCCCC1`, the inhibition was 5.6%.
As to `C=CCOc1cccc(CNn2cn[nH]c2=S)c1`, the inhibition is -16.1%.
Regarding `CCc1nnc(NS(=O)(=O)c2ccc(N=Cc3c(C)[nH]n(-c4ccc(C)cc4)c3=O)cc2)s1`, the inhibition is 17%.
In the case of `CS(=O)(=O)Nc1cccc(C2=NN(S(=O)(=O)c3ccccc3)C(c3cccs3)C2)c1` (stereo unspecified), the inhibition is 89.1% (active).
Regarding `Cc1ccc(-c2noc(CSc3nnc(-c4ccncc4)n3-c3ccc(F)cc3)n2)cc1`, the inhibition is 70.7% (active).
As for `CCOC(=O)c1[nH]c2ccc(C)cc2c1N=C(C)N(C)C`, the inhibition was -7.9%.
As to `CC(=O)Nc1cccc(-c2cnc3ccccc3n2)c1`, the inhibition is 49.7%.
With `Cc1cc(C)c(C#N)c(SCc2ccccc2C(=O)O)n1` the figure was 9.5%.
For the molecule `CCC(=O)NC(Nc1nc2ccc(C)cc2s1)(C(=O)OC)C(F)(F)F` (stereo unspecified), the inhibition was 97% (active).
Take `COCCCn1c2nc3ccccc3nc2c2c(=O)n(Cc3ccc(Cl)cc3)c(C)nc21`: the inhibition is 20.5%.
For `CC1=C(C(=O)Nc2ccccc2)C(c2ccco2)C(C#N)=C(SCC(N)=O)N1` (stereo unspecified), the inhibition was 5.8%.
Turning to `CC12COC3(C(=O)Nc4ccc(Cl)cn4)CC1CCC32C` (stereo unspecified), the inhibition was 11.1%.
`COC(=O)C1=C(C)N=C2SC(C)C(=O)N2C1/C=C/c1ccccc1` (stereo unspecified): the inhibition is 48.6%.
Then `COc1ccc(C2=NOC3(CC(=O)N(c4ccc(Cl)cc4)C3=O)C2)c(OC)c1` (stereo unspecified), with 23%; and `O=C(COc1ccc(Cl)cc1)NCCC1=CCCCC1`, with 40.4%.
On to `CCCCCN(C(=O)NC(=O)Nc1ccccc1C)S(C)(=O)=O`, for which the inhibition is 32.9%.
Consider `CCCCSc1nnc(-c2ccc(NC(=O)CC)cc2)n1C`, for which the inhibition was -15.8%.
As to `CCOC(=O)CSC1=C(C#N)C(c2sccc2C)CC(=O)N1` (stereo unspecified), the inhibition is 54.8% (active).
In the case of `O=C(Nc1ccc(Br)cc1)C1CCC(=O)N1Cc1ccccc1Cl` (stereo unspecified), the inhibition was 89.5% (active).
As for `Cc1ccccc1NC(=O)NCc1ccco1`, the inhibition is -34.3%.
Regarding `CCN(CC)CCn1c2ccc(Cl)cc2c2nc(C)sc21`, the inhibition was 46.4%.
Then `O=C(c1cccc(F)c1)N1CCN(c2ccc([N+](=O)[O-])c(N3CCCCC3)c2)CC1`, with 80.7% (active); and `CCC1(CC)NC(=O)N(CC(=O)OCC(=O)Nc2ccc(C(F)(F)F)cc2)C1=O`, with -10.3%.
On to `O=S(=O)(c1cccs1)N1CCN(Cc2ccccc2)CC1`, for which the inhibition was 69.5% (active).
In the case of `O=C(Nc1cc(C(F)(F)F)ccc1Cl)c1cc2nc3c(c(C(F)(F)F)n2n1)CCCC3`, the inhibition was -42.8%.
Regarding `Cc1nc(N2CCOCC2)nc2c1CCCC2`, the inhibition is -1.5%.
Take `Cc1cccc(NC(=O)COc2ccc(Br)cc2C)n1`: the inhibition was -11%.
Then `Cc1nn(-c2ccccc2)c2[nH]c(C(F)(F)F)cc(=O)c12`, with 46.9%.
As to `CCC(=O)N(Cc1cc2cc(OC)ccc2[nH]c1=O)c1ccccc1C`, the inhibition is 36.4%.
Then `Cc1ccccc1C(OCC(O)CN1CCCCC1CCO)c1ccccc1` (stereo unspecified), with -0.6%; and `O=C(CN1CCSCC1)N/N=C/c1ccc(F)cc1`, with 17.1%.
As for `CCCCOC(=O)NCN1C(=O)C2C3C=CC(C3)C2C1=O` (stereo unspecified), the inhibition is -5.7%.
Take `Cc1ccc(Cn2c(NC(=O)c3ccco3)nc3ccccc32)cc1`: the inhibition is -10.6%.
For the molecule `Cc1nn(C)c(C)c1S(=O)(=O)N1CCc2ccccc21`, the inhibition is -33.4%.
For `O=C(Cn1c(-c2ccc(Cl)cc2)noc1=O)N1CCN(c2ccccc2F)CC1`, the inhibition is 1.4%.
With `COc1ccccc1N1CCN(C(=O)c2cc3c(-c4ccc(Cl)cc4)nn(C)c3s2)CC1`, the inhibition was 97.6% (active).
For `COc1cccc(Oc2ccc(N)cc2)c1`, the inhibition is 4.7%.
With `O=C(Oc1ccccc1)c1ccc2nccnc2c1` the figure was 17%.
For `Cc1cc(C)nc(N2CCN(c3ncnc4c3oc3ccccc34)CC2)n1`, the inhibition is -20.3%.
As for `O=C(COC(=O)CCc1c[nH]c(=O)[nH]1)Nc1ccccc1Cl`, the inhibition was -6%.
`COc1c(O)cccc1-c1nnn(CCC(=O)OCC(=O)c2ccccc2)n1`: the inhibition was 29%.
With `CCOC(=O)c1[nH]c2ccccc2c1N=C(C)N(CC)CC`, the inhibition was -6.5%.

In general, inhibition refers to the change of the read-out against control, counted positive when it falls.
